Molecules are shown by their SMILES. About 79,000 compounds went through this panel and 15% of them were active in at least one assay; those are over-represented in the sample as a whole. Active and inactive are the calls of the source. No stated cut-off is given here; in the data, active means growth inhibition above about 70%; inactive means the rest.

One test is described as follows: NCI Yeast Anticancer Drug Screen. Data for the sgs1 mgt1 strain (AID 161).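 Further: 0% = growth of cultures given vehicle only.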 Conditions: S. cerevisiae sgs1 mgt1 strain, at 5.0 µM (retest, dose inferred, filed as 0.5), stronger effect = higher value. In short, it runs like this: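 Compounds are added to genetically altered yeast, and growth is compared with cultures given vehicle alone to give percent inhibition.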
Turning to `CCCCCCCCCCCCCCOC(=O)C(N)Cc1ccc(O)cc1` (stereo not given), the growth inhibition is 4% (inactive).
Take `CN(C)c1ccc(C(O)(Cc2cccc(C#N)c2)c2ccc(N(C)C)cc2)cc1`: the growth inhibition was -4% (inactive).
The same measure, in the same setting: then `O=C(NNC(=O)c1cccc(C(=O)NNC(=O)c2ccc(Cl)c(Cl)c2)n1)c1ccc(Cl)c(Cl)c1`, with 47% (inactive); and `C=C1C(=O)O[C@H]2[C@H](OC(C)=O)[C@@H](C)CCC/C(C)=C/CC[C@@]3(C)O[C@@H]3C[C@@H]12`, with 20% (inactive); and `O=C(c1ccccc1)C1OC1c1ccccc1Cl` (stereo not given), with 7% (inactive).
Same read-out and setting: then `[N-]=[N+]=Nc1ccc(SSCCC(=O)ON2C(=O)CCC2=O)cc1`, with 40% (inactive); and `Cc1cc(N(CCC#N)CCC#N)ccc1/C(N=Nc1cccc([N+](=O)[O-])c1)=N/NC(=O)c1cc(Cl)ccc1O`, with 9% (inactive).
On the same count and under the same terms, then `CC(C)/C(Cl)=N\OC(=O)Nc1ccc(S(N)(=O)=O)cc1`, with 2% (inactive).
As for `CCCCCCCCCCCCCC(=O)OCC(O)CO` (stereo not given), the growth inhibition is 4% (inactive).
On the same count and under the same terms, then `O=C1C=CC(=O)N1C1CCCCC1`, with 95% (active); and `CCCCCCCCCCCC(=O)OCC1OC(n2cc(F)c(=O)[nH]c2=O)C(N)C(O)C1O` (stereo not given), with 10% (inactive).
Take `CN(C)c1ccc(C2C=C(c3ccccc3)Oc3ccccc32)cc1` (stereo not given): the growth inhibition is 97% (active).
With `CS(=O)(=O)OCCN(CCOS(C)(=O)=O)c1ccc(C=Nc2cccc(Cl)c2)cc1`, the growth inhibition is 17% (inactive).
For `O=C1C(=O)N(c2cc(Cl)ccc2Cl)C(=O)C(=O)C1c1nc2ccccc2o1`, the growth inhibition was 22% (inactive).
Same read-out and setting: then `CC1=NC(=Cc2ccc(Cl)cc2)C(=O)N1n1c(-c2ccccc2)nc2ccccc2c1=O`, with -7% (inactive).
`C/C(=N/Nc1ccc([N+](=O)[O-])cc1[N+](=O)[O-])C1=CCC(C(C)(C)C)CC1` (stereo not given): the growth inhibition was -5% (inactive).
Take `Cc1ccc(C)c(N2C(=O)C(=O)C(c3nc4ccccc4o3)/C(=N\NC(=O)c3ccccc3O)C2=O)c1` (stereo not given): the growth inhibition is 7% (inactive).
On the same count and under the same terms, then `O=C(/C=C/C=C/c1ccccc1)c1ccco1`, with -10% (inactive).
For `O=C1CCC(=O)c2c1c(O)c1ccncc1c2O`, the growth inhibition was 31% (inactive).
Same read-out and setting: then `CNC(=O)OC(C)CN1c2ccccc2Sc2ccc(Cl)cc21` (stereo not given), with 2% (inactive); and `c1coc(C2=Nc3cccc4cccc(c34)N2)c1`, with 36% (inactive); and `CCOC(=O)[C@]12CCC[C@@]1(O)NC(=O)c1cnccc12`, with 15% (inactive).
The same measure, in the same setting: then `Cc1cccc(C)c1N1C(=O)C2Nc3ccccc3SC2C1=O` (stereo not given), with 3% (inactive).
Consider `CCc1cccc(C(C)(C)C)c1NC(=S)N/C=C(\c1ccccc1)S(=O)Cc1ccccc1` (stereo not given), for which the growth inhibition is 10% (inactive).
Still for that read-out and setting: the value for `CC(=O)Nc1ccc(-c2cnc3ccccc3c2)cc1` was 8% (inactive); that for `OCC(CO)C1c2cccc3ccc4cccc1c4c23` was -2% (inactive).
For `O=C1CC(=S)NC(=S)N1`, the growth inhibition is -1% (inactive).
Consider `Cc1c2ccnc(C(N)=O)c2c(C)c2c1[nH]c1ccccc12`, for which the growth inhibition is 7% (inactive).
On to `CCC(=O)Sc1ccccc1C(=O)Nc1ccc(Cl)cc1`, for which the growth inhibition was 12% (inactive).
Same read-out and setting: then `O=C(O)c1c(Cl)c(Cl)c(Cl)c(Cl)c1-c1c2cc(I)c(=O)c(I)c-2oc2c(I)c(O)c(I)cc12`, with 82% (active); and `C=C/C=C/CC=C`, with -62% (inactive).
On the same count and under the same terms, then `Cc1ccccc1N1CCN(c2c3c(nc4ccccc24)CCCCC3)CC1`, with 7% (inactive).
The same measure, in the same setting: the value for `N/N=C(\N)c1ccc2ccc3cccnc3c2n1` was -2% (inactive).
`CCCCCC(CCCCC)C(=O)O`: the growth inhibition is -20% (inactive).
On the same count and under the same terms, then `O=Cc1cc(S(=O)(=O)c2ccc(O)c(C=O)c2)ccc1O`, with 17% (inactive).
The same measure, in the same setting: the value for `Cc1ccc(C)c(N2C(=O)C(=O)C(c3nc4ccccc4o3)C(=O)C2=O)c1` was 30% (inactive); that for `COC(=O)c1cc(C)c2sc3ccccc3c2c1C` was -7% (inactive); that for `O=C1NC(=O)N(c2ccc(Cl)c(Cl)c2)C1=O` was 0% (inactive).
For the compound `Clc1ccc2oc(N3CCCCC3)nc2c1`, the growth inhibition was 2% (inactive).
On the same count and under the same terms, then `Cc1ccc(N=NC(C(=O)c2ccccc2)C(=O)c2ccccc2)cc1`, with 14% (inactive).

Staying with this test, now noted: S. cerevisiae sgs1 mgt1 strain, at 50.0 µM (retest, dose inferred, filed as 5.0), stronger effect = higher value.
Regarding `CCCCCCCCCCCCCCOC(=O)C(N)Cc1ccc(O)cc1` (stereo not given), the growth inhibition is 98% (active).
Still for that read-out and setting: then `CN(C)c1ccc(C(O)(Cc2cccc(C#N)c2)c2ccc(N(C)C)cc2)cc1`, with -10% (inactive); and `O=C(NNC(=O)c1cccc(C(=O)NNC(=O)c2ccc(Cl)c(Cl)c2)n1)c1ccc(Cl)c(Cl)c1`, with 62% (inactive); and `C=C1C(=O)O[C@H]2[C@H](OC(C)=O)[C@@H](C)CCC/C(C)=C/CC[C@@]3(C)O[C@@H]3C[C@@H]12`, with 98% (active).
Take `O=C(c1ccccc1)C1OC1c1ccccc1Cl` (stereo not given): the growth inhibition was 54% (inactive).
Turning to `[N-]=[N+]=Nc1ccc(SSCCC(=O)ON2C(=O)CCC2=O)cc1`, the growth inhibition was 98% (active).
On the same count and under the same terms, then `Cc1cc(N(CCC#N)CCC#N)ccc1/C(N=Nc1cccc([N+](=O)[O-])c1)=N/NC(=O)c1cc(Cl)ccc1O`, with 49% (inactive); and `CC(C)/C(Cl)=N\OC(=O)Nc1ccc(S(N)(=O)=O)cc1`, with -23% (inactive); and `CCCCCCCCCCCCCC(=O)OCC(O)CO` (stereo not given), with 11% (inactive).
`O=C1C=CC(=O)N1C1CCCCC1`: the growth inhibition was 99% (active).
In the case of `CCCCCCCCCCCC(=O)OCC1OC(n2cc(F)c(=O)[nH]c2=O)C(N)C(O)C1O` (stereo not given), the growth inhibition is 10% (inactive).
The same measure, in the same setting: then `CN(C)c1ccc(C2C=C(c3ccccc3)Oc3ccccc32)cc1` (stereo not given), with 97% (active); and `CS(=O)(=O)OCCN(CCOS(C)(=O)=O)c1ccc(C=Nc2cccc(Cl)c2)cc1`, with 74% (active).
Regarding `O=C1C(=O)N(c2cc(Cl)ccc2Cl)C(=O)C(=O)C1c1nc2ccccc2o1`, the growth inhibition was 22% (inactive).
For `CC1=NC(=Cc2ccc(Cl)cc2)C(=O)N1n1c(-c2ccccc2)nc2ccccc2c1=O`, the growth inhibition was 71% (active).
`C/C(=N/Nc1ccc([N+](=O)[O-])cc1[N+](=O)[O-])C1=CCC(C(C)(C)C)CC1` (stereo not given): the growth inhibition was 27% (inactive).
Still for that read-out and setting: then `Cc1ccc(C)c(N2C(=O)C(=O)C(c3nc4ccccc4o3)/C(=N\NC(=O)c3ccccc3O)C2=O)c1` (stereo not given), with 21% (inactive).
With `O=C(/C=C/C=C/c1ccccc1)c1ccco1`, the growth inhibition is 28% (inactive).
The same measure, in the same setting: then `O=C1CCC(=O)c2c1c(O)c1ccncc1c2O`, with 99% (active); and `CNC(=O)OC(C)CN1c2ccccc2Sc2ccc(Cl)cc21` (stereo not given), with 45% (inactive); and `c1coc(C2=Nc3cccc4cccc(c34)N2)c1`, with 81% (active).
The same measure, in the same setting: the value for `CCOC(=O)[C@]12CCC[C@@]1(O)NC(=O)c1cnccc12` was 98% (active).
Still for that read-out and setting: the value for `Cc1cccc(C)c1N1C(=O)C2Nc3ccccc3SC2C1=O` (stereo not given) was 96% (active).
In the case of `CCc1cccc(C(C)(C)C)c1NC(=S)N/C=C(\c1ccccc1)S(=O)Cc1ccccc1` (stereo not given), the growth inhibition was 56% (inactive).
`CC(=O)Nc1ccc(-c2cnc3ccccc3c2)cc1`: the growth inhibition is 18% (inactive).
The same measure, in the same setting: then `OCC(CO)C1c2cccc3ccc4cccc1c4c23`, with 46% (inactive); and `O=C1CC(=S)NC(=S)N1`, with -2% (inactive); and `Cc1c2ccnc(C(N)=O)c2c(C)c2c1[nH]c1ccccc12`, with 84% (active).
Still for that read-out and setting: the value for `CCC(=O)Sc1ccccc1C(=O)Nc1ccc(Cl)cc1` was 47% (inactive); that for `O=C(O)c1c(Cl)c(Cl)c(Cl)c(Cl)c1-c1c2cc(I)c(=O)c(I)c-2oc2c(I)c(O)c(I)cc12` was 98% (active).
Same read-out and setting: then `C=C/C=C/CC=C`, with -38% (inactive); and `Cc1ccccc1N1CCN(c2c3c(nc4ccccc24)CCCCC3)CC1`, with 95% (active).
Take `N/N=C(\N)c1ccc2ccc3cccnc3c2n1`: the growth inhibition was 77% (active).
Consider `CCCCCC(CCCCC)C(=O)O`, for which the growth inhibition was 48% (inactive).
Consider `O=Cc1cc(S(=O)(=O)c2ccc(O)c(C=O)c2)ccc1O`, for which the growth inhibition is 25% (inactive).
The same measure, in the same setting: the value for `Cc1ccc(C)c(N2C(=O)C(=O)C(c3nc4ccccc4o3)C(=O)C2=O)c1` was 98% (active).
The same measure, in the same setting: the value for `COC(=O)c1cc(C)c2sc3ccccc3c2c1C` was 51% (inactive); that for `O=C1NC(=O)N(c2ccc(Cl)c(Cl)c2)C1=O` was 7% (inactive); that for `Clc1ccc2oc(N3CCCCC3)nc2c1` was 6% (inactive).
Still for that read-out and setting: the value for `Cc1ccc(N=NC(C(=O)c2ccccc2)C(=O)c2ccccc2)cc1` was 92% (active).

Values taken from PubChem BioAssay (NCI).
